Laboratory results: PubChem BioAssay AID1220 (Sanford-Burnham Center for Chemical Genomics, 2008)
Where “and” joins values, the source holds several entries; their conditions need not be identical. Equal values may be shown once. In all, about 190,000 compounds went through this assay and about 1,300 (0.68%) were called active. Cut-off read from the data, not from the text of the source: active = inhibition above about 50%; inactive = the rest. Shown is part of a subset that was picked to be rich in actives.

What follows are molecules tested against Mannose-6-phosphate isomerase (Homo sapiens) (UniProt P34949) (assay: human PMI inhibitors, high substrate, primary screen, biochemical, fluorescence intensity, high mannose 6-phosphate (AID 1220)). Conditions: recombinant PMI enzyme, coupled fluorescence intensity; at 20 µM; stronger effect = higher value.
Sequence of Mannose-6-phosphate isomerase (Homo sapiens) (P34949 whole entry, looked up): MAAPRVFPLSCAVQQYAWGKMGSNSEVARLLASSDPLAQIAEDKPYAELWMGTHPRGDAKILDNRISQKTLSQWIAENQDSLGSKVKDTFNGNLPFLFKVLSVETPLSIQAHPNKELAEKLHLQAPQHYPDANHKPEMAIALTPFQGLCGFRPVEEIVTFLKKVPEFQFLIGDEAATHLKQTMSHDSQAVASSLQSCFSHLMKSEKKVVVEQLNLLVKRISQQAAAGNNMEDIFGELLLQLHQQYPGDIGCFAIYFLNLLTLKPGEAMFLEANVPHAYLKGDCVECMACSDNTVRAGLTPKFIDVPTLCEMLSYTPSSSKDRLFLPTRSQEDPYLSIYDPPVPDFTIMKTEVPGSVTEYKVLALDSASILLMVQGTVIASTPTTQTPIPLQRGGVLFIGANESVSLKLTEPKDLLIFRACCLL

inhibition, active:
CC(=O)OCCNc1cc(SC(C)C)c2nonc2c1[N+](=O)[O-] 52%, c1ccc2c(c1)CCN(C1=Nc3cccc4cccc1c34)C2 60.2%, CCN(CC)Cc1cc(O)c(CN(CC)CC)cc1O 54.7%, COc1ccc2ccccc2c1C1CC(=O)N2CN(C)CSC2=C1C#N (centres undefined) 68.7%, COc1cc(NC(=S)N2CCC(C(O)(c3ccccc3)c3ccccc3)CC2)cc(OC)c1 52.9%, CC1CCN(C(C(=O)NC2CCCCC2)c2cc3c(cc2[N+](=O)[O-])OCO3)CC1 (centres undefined) 61.1%, COc1cc(/C=C(\C#N)C(=O)c2c[nH]c3ccccc23)cc(OC)c1O 70%, O=C1C=C(Nc2ccccc2O)c2ccccc2C1=O 62.6%, COc1cc(/C=N/S(=O)(=O)CCc2ccccc2)cc(OC)c1O 61.1%, O=[N+]([O-])c1ccc(N2CCCC2)cc1N1CCCC1 50.2%, c1ccc(-c2cc3nccc(-c4ccccn4)n3n2)cc1 61.5%, COn1c(C)c(C(C)=O)c2c3nonc3ccc21 58%, Cc1ccc(S(=O)(=O)n2cnc3ccccc32)c(C)c1 81.3%, Cc1ccc(OCCOc2cccc3ccc(C)nc23)c([N+](=O)[O-])c1 55%, O=S(=O)(NCc1ccc2c(c1)OCO2)c1cccc(S(=O)(=O)N2CCOCC2)c1 52.5%, Cc1nnc(C)c2c(C)n(-c3ccccc3N)c(C)c12 56.3%, O=C(O)C1CCCN1c1ncccc1[N+](=O)[O-] (centres undefined) 50.8%, NC(=O)c1ccc(N2CCN(c3ccc(O)cc3)CC2)c([N+](=O)[O-])c1 55.2%, Oc1ccc(/C=N/Nc2cc(N3CCCC3)nc(N3CCCC3)n2)cc1 58.7%, O=C(Oc1cccc2c(OC(=O)N3CCCC3)cccc12)N1CCCC1 57.3%, COc1cc(C2/C(=C(\O)c3ccc4c(c3)CC(C)O4)C(=O)C(=O)N2CCCn2ccnc2)ccc1O (centres undefined) 54.7%

inhibition, inactive:
CC1CN(C(NC(=O)c2ccccc2)C(Cl)(Cl)Cl)CC(C)O1 (centres undefined) -6.4%, CCOC(=O)Cc1csc(SCn2nnc3ccccc3c2=O)n1 -0.1%, C=CCOC(=O)C1=C[C@@H](c2ccccc2)C[C@@H](OCc2ccc(CO)cc2)O1 -6.1%, COC(=O)c1cc(S(=O)(=O)n2nc(C)c(Br)c2C)c(Cl)cc1Cl -5%, COc1ccc2c(c1)Cc1sc(NC(=O)c3ccccc3)nc1-2 -13.1%, O=C(C1=C[C@H](c2csc3ccccc23)C[C@H](OCCCCO)O1)N1CCN(Cc2ccccc2)CC1 22.9%, O=C(Oc1cccc2cccnc12)c1cccc([N+](=O)[O-])c1 44.3%, CCC(=O)NC1=C(NC(C)c2ccccc2)C(=O)c2ccccc2C1=O (centres undefined) -10.2%, CCOC(=O)N1CCN(C(=O)C2CCN(Cc3nc(-c4ccccc4C)oc3C)CC2)CC1 -4.9%, O=[N+]([O-])c1ccc(/C=N/N=C/c2ccc([N+](=O)[O-])o2)o1 24.5%, Cc1ccc(/C=C/C(=O)NCc2cccs2)cc1 -6.3%, Cc1ccc(N2C(=S)SC3CS(=O)(=O)CC32)cc1 (centres undefined) -0.7%, O=C(c1ccc(N2CCOCC2)cc1[N+](=O)[O-])N1CCOCC1 7.3%, Cc1ccc(C)c(NC(=S)/C(=C(\[O-])c2ccc(Cl)s2)[n+]2ccccc2)c1 26.5%, O=C(CSc1ncccn1)Nn1cnnc1 -0.7%, N#CC1(c2nc3ccccc3[nH]2)CC1c1ccc2c(c1)OCO2 (centres undefined) 0.1%, CN1CCS/C1=C\C=C1/SC(=S)N(CC(=O)O)C1=O 19.8%, Oc1ccc2ccccc2c1C1Nc2cccc3cccc(c23)N1 10.6%, COc1ccc(CN=Cc2c(C(F)(F)F)[nH][nH]c2=O)cc1 -0.7%, C=CCc1cc(/C=N/NC(=O)CSc2nnc(CCCc3ccc(OC)cc3)o2)cc(OC)c1O -3.4%, O=C(COC(=O)/C=C/c1cccc([N+](=O)[O-])c1)NCCCN1CCCC1=O -2.9%, c1ccc(COc2cccc(CNn3cnnc3)c2)cc1 0.5%, O=C(O)CSc1nnc(-c2ccncc2)n1CCc1ccccc1 -5.1%, Cc1cccc(Nc2nc(-c3c(C)nc4ccccn34)cs2)c1 47%, COCCN=c1scc(-c2cc(OC)c(OC)c(OC)c2)n1/N=C/c1c(C)[nH]c2ccccc12 13.7%, COc1cc2c(cc1OC)CN(C1CC(=O)N(c3c(C)cccc3C)C1=O)CC2 (centres undefined) 2.1%, FC(F)(F)c1cnc(Oc2cccc3ccccc23)c(Cl)c1 10.7%, CCCN1Cc2cccc(C(=O)N3CCN(c4ccccc4)CC3)c2C1=O 1%, CC(=O)Nc1ccc(NC(=O)CCC(=O)OCC(=O)c2ccc(C)c([N+](=O)[O-])c2)cc1 -5.6%, Cc1ccc(S(=O)(=O)N2CCN(Cc3nc4ccccc4[nH]3)CC2)cc1C -2.8%, COc1ccc(S(=O)(=O)NC(CC(=O)NCC2CCCO2)c2ccco2)cc1 (centres undefined) 8%, COc1ccc(C(=O)CSc2nnc(CNC(=O)c3ccc(OC)cc3)n2C)cc1 -5.4%, Cn1nnc2cc(C(=O)N3CCCCCC3)ccc21 0.1%, CC(C)C(=O)Nc1cccc(-c2csc(-c3ccccc3)n2)c1 11.9%, O=C(O)c1ccccc1OC(=O)C12CC3CC(CC(C3)C1)C2 2.3%, Cc1nn(Cc2c(F)c(F)c(F)c(F)c2F)c(C)c1NC(=O)c1ccc(COc2cc(Cl)ccc2Cl)cc1 0.7%, Cc1nc(NCC2CCCO2)c2nnn(Cc3ccccc3)c2n1 (centres undefined) -3%, CN1C(=O)NC(NC(=O)c2ccncc2)(C(F)(F)F)C1=O (centres undefined) 4.6%, Cc1coc2c1c(C)cc1oc(=O)c(Cc3ccccc3)c(C)c12 -11.6%, COc1ccc2nc(N)sc2c1 -1.6%, O=C1C2C3C=CC(CC3)C2C(=O)N1/N=C/c1ccccc1O (centres undefined) -0.9%, OCCN1CCN(c2ncnc3nc[nH]c23)CC1 10.7%, CCOC(=O)c1c(N)c(C#N)cn1-c1ccccc1 10%, CC(C)c1ccc2oc(-c3cc(N)ccc3O)nc2c1 -12.6%, COc1ccc(/C=C(\C#N)c2nc3ccc(C)cc3[nH]2)cc1Oc1ccc(C(F)(F)F)cc1[N+](=O)[O-] 1.7%, COc1ccc2[nH]c(=O)c(CN(CCO)C(=O)NCc3ccccc3)cc2c1 3.9%, CCC(C)(C)n1nnnc1C(c1cc2cc(C)ccc2[nH]c1=O)N1CCCc2ccccc21 (centres undefined) 21.8%, Cc1nc2c([N+](=O)[O-])c(C)c(C)cc2[nH]1 4.2%, Cc1ccc(S(=O)(=O)N2CCCC2C(=O)Nc2nc3ccccc3s2)cc1 (centres undefined) 17.6%, CN(C)S(=O)(=O)c1ccc(NC(=O)N2CCOCC2)cc1 -1.8%, O=C(Oc1cccc(O)c1)C1CCCCC1 13%, Cc1ccc2c(c1)/C(=N/N1C(=O)c3ccccc3C1=O)C(=O)N2 8.4%, COC(=O)c1ccc(/C=N/NC(=S)NCCN2CCOCC2)cc1 -1.5%, CC(/C=C/c1ccccc1)=N\Nc1ccccc1[N+](=O)[O-] 0.8%, Cc1ccc(CSC2=NCCN2C(=O)C2CC2)cc1 -1.1%, O=C(OC1CCN(c2ncc(C(F)(F)F)cc2Cl)CC1)c1ccccc1 11.4%, Cc1oc2c(c1C(=O)O)C(=O)c1ccccc1C2=O -9.6%, CCC(C(=O)Nc1cnccn1)c1ccccc1 (centres undefined) 4%, O=c1c2ccccc2nc2ccc(N3CCOCC3)nn12 0.2%, CC(C)c1ccc(/C=N/NC(=O)c2cccc(Cl)c2)cc1 -5.5%, CCC(/C=C1\Sc2ccc(OC)cc2N1CCO)=C\c1sc2ccc(OC)cc2[n+]1CCO 13%, COc1ccc(-c2cccc(C(=O)NCC(=O)O)c2)cc1 2.2%, CC(Oc1ccccc1F)C(=O)NNC(=O)c1cc2ccccc2o1 (centres undefined) 2.5%, Cc1nc2c3cc(F)ccc3n(Cc3ccccc3F)c2s1 14.7%, COc1ccc(S(=O)(=O)N(C)CC(=O)Nc2ccc(C(N)=O)cc2)cc1OC -13.3%, Cc1noc(C)c1S(=O)(=O)N1CCCC(C(=O)Nc2ccc(Cl)cn2)C1 (centres undefined) -3%, CCc1ccc(C2C(C#N)=C(N)OC3=C2C(=O)CCC3)s1 (centres undefined) 6.1%, c1cnc2c(c1)ccc1cccnc12 -13% and -7.3%, CC1(C)CC(c2nc(-c3ccccc3)cs2)CCS1 (centres undefined) 0.5%, Cc1cc(C)c(S(=O)(=O)c2ccccc2)c(Cl)n1 5.7%, COc1ccc(NC(=S)Nc2ncccc2C)c(OC)c1 10.1%, CN(C)c1ccc(C(=S)N2CCN(c3ccccc3)CC2)cc1 8.2%, Cc1cccc(C(C)C)c1NC(=O)C1CN(S(=O)(=O)c2ccccc2)CCN1S(=O)(=O)c1ccccc1 (centres undefined) 1.2%, COc1ccc(OC)c(NC(=S)NCC(c2cccnc2)N2CCOCC2)c1 (centres undefined) 2.4%, Oc1ccccc1C1=NCCNC(C(F)(F)F)=C1 -3.4%, COc1ccccc1NC(=O)c1ccc(-c2ccccc2F)o1 -0.4%, O=S(=O)(O/N=C1\CCCc2ccccc21)c1ccc(Cl)cc1 -28.3%, CCCc1nnc2c(N(C)S(=O)(=O)c3ccccc3)nc3ccccc3n12 4.2%, O=[N+]([O-])c1ccc(/C=N/Nc2nc(N3CCOCC3)nc(N3CCOCC3)n2)cc1 -1.5%, Cc1cccc(NC(=O)CC2SC(=NC3CCCCC3)NC2=O)c1 (centres undefined) 7.6%, O=[N+]([O-])c1ccc2oc(C3CCCCC3)nc2c1 2.8%, O=C(c1ccccc1)c1cc2ccccc2o1 -9.2%, CCOC(=O)N1CCN(C(=O)c2ccc(CN(c3ccccc3)S(C)(=O)=O)cc2)CC1 -4.3%
